Screens (PubChem BioAssay)
The list is not random: actives were taken first. Their share in the collection is about 14%.
HCMV inh = inhibitors of human cytomegalovirus; HFF cells, HCMV-luciferase reporter, 72 h; stronger effect = lower value; activity change, negative = inhibition, % at 57.5 µM; 410,000 compounds, 4.5% hits; AID 1259415; in the data active means activity change below about -60%; inconclusive means no clear call, values can overlap the other calls; inactive means above about -39%
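Two compound doses tested in HFFs infected with HCMV-luciferase, MOI 1 PFU/cell, 72 h at 37C. Lysate luminescence read with OneGlo; data normalized against buffer-only and 10uM Salinomycin inhibitor controls.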
Pf growth 96h = P. falciparum growth inhibition at 96 hour, primary screen for plastid delayed-death inhibitors; P. falciparum luciferase reporter growth, 96 h; Potency, µM (top dose mostly 28.7 µM), usual class: inhibitors; 320,000 compounds, 6.9% hits; AID 504834
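Cell-based qHTS: luciferase-tagged P. falciparum in erythrocytes (2% hematocrit, 0.05% parasitemia final) incubated with compounds for 96 hours, 37 C, 5% CO2; luciferase detection reagent then added and luminescence measured.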
FBPA Giardia inh = inhibitors of Giardia lamblia fructose-1,6-bisphosphate aldolase; 290,000 compounds, 0.71% hits; purified Giardia FBPA; AID 2451; A8B2U2; Potency, µM (titrated, usually from 59.6 µM), actives largely listed as inhibitors; further: nearly all actives have a fitted effect of over 55% in size
Target sequence (A8B2U2 whole entry, looked up): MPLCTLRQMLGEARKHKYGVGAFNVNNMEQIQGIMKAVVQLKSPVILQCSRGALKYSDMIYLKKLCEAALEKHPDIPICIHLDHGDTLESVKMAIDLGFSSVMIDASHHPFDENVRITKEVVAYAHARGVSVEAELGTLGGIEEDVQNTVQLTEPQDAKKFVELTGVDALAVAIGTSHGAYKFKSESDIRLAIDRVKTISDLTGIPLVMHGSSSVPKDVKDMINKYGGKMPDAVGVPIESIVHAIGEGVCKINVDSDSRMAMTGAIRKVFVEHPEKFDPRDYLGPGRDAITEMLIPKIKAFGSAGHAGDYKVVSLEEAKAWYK
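Giardia FBPA (40 nM reagent) was preincubated 10 min at RT with compound (up to 57.5 uM final), then substrate plus GAPDH/TPI/NAD/arsenate coupling system with diaphorase/resazurin was added; resorufin fluorescence (525/598 nm) was read after 20 min.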
Sm TGR block = inhibitors of Schistosoma mansoni thioredoxin glutathione reductase; Q962Y6; purified TGR, DTNB reduction, TNB absorbance 405 nm; Potency, µM (top dose mostly 114 µM), most hits filed as inhibitors; 360,000 compounds, 3% hits; AID 485364; further: nearly all actives have a fitted effect of over 60% in size
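TGR 20 nM + NADPH 100 uM (dispensed conc.), cpd preinc 15 min RT; start with NADPH (500 uM addition) then DTNB (15 mM addition). Kinetic TNB absorbance, 405 nm filter. Four-parameter Hill fit across titration.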
Pf growth 48h = P. falciparum growth inhibition at 48 hours (one generation). 310,000 compounds, 5.9% hits. P. falciparum luciferase growth in erythrocytes, 48 h. AID 504832. Potency, µM (highest dose often 28.7 µM), most hits filed as inhibitors
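Here the parasites carry a stable luciferase gene and grow inside erythrocytes in Albumax-based RPMI medium with compound for one erythrocytic cycle. Activity is scored as loss of luminescent signal.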
A number is an active result. Unless noted, the call rests on the fitted dose curve; in most records, active means well fitted curve in the direction sought with a large enough effect; inconclusive means small, poorly fitted or top-dose-only effect, or another doubt; inactive means no such curve, though single readings can be large; an effect the other way counts as inactive or inconclusive.

COc1cc(Cl)c(C)cc1NC(=O)Cn1ncc2c([nH]c3ccccc32)c1=O was read as HCMV inh inactive and Sm TGR block inactive.
Screening COc1ccc(CNc2ncc(-c3ccc(Br)cc3)n2C)cc1OC returned HCMV inh inactive, Pf growth 96h 13.1µM, FBPA Giardia inh inconclusive, Sm TGR block inactive and Pf growth 48h inconclusive.
COc1ccc(/C=N/Nc2cc(C)nc(-n3nc(C)cc3C)n2)c(OC)c1 was read as HCMV inh -98, Pf growth 96h 0.33µM, FBPA Giardia inh inactive, Sm TGR block inactive and Pf growth 48h 1.5µM.
For CCOc1ccc(S(=O)(=O)NCc2ccncc2)cc1 the results were HCMV inh -96, Pf growth 96h inactive, FBPA Giardia inh inactive and Sm TGR block inactive.
Cc1cc(S(=O)(=O)ON2C(=O)c3ccccc3C2=O)ccc1F was read as HCMV inh inactive, Pf growth 96h inactive, FBPA Giardia inh inactive, Sm TGR block 0.794µM and Pf growth 48h inactive.
Cc1cccc(NCC(=O)N/N=C/c2cccc(Br)c2)c1 was read as HCMV inh inconclusive, Pf growth 96h inactive, FBPA Giardia inh inactive, Sm TGR block inactive and Pf growth 48h inactive.
For O=C(Nc1ccc(Cl)cn1)c1cccc2ccccc12 the results were HCMV inh inactive, Pf growth 96h inactive, FBPA Giardia inh inactive, Sm TGR block inactive and Pf growth 48h inactive.
CC(=O)N(C[C@@H](C)C(=O)O)c1c(I)cc(I)c(N)c1I was read as Pf growth 96h inactive, FBPA Giardia inh inactive and Pf growth 48h inactive.
Screening CCOc1ccc(-c2nnc(SCC(=O)O)n2Cc2ccccc2)cc1 returned HCMV inh inactive, Pf growth 96h 0.928µM, FBPA Giardia inh inactive, Sm TGR block inactive and Pf growth 48h inactive.
Screening COc1ccc(C(=O)NC2CC2)cc1OC1CCN(Cc2cc(C)c(C)cc2C)CC1 returned HCMV inh inactive, Pf growth 96h inconclusive, Sm TGR block inactive and Pf growth 48h inconclusive.
`Cc1cc(C(=O)CSc2nc(N)cc(=O)[nH]2)c(C)n1CCc1ccc(F)cc1` gave HCMV inh -82, Pf growth 96h inactive, FBPA Giardia inh inactive, Sm TGR block inactive and Pf growth 48h inactive.
Screening COc1cccc2sc(N3CCN(C(=O)c4ccco4)CC3)nc12 returned HCMV inh inactive, Pf growth 96h inconclusive, Sm TGR block inactive and Pf growth 48h 9.3µM.
`COc1ccc(N(C)C(=O)c2ccc3snnc3c2)cc1` gave HCMV inh inactive, Pf growth 96h 10.4µM, FBPA Giardia inh inactive, Sm TGR block inactive and Pf growth 48h inactive.
For Cc1ccc(NC(=O)c2ncn(CC(=O)NCc3ccccc3)n2)cc1C the results were HCMV inh inactive.
For N=c1c(S(=O)(=O)c2ccc(Br)cc2)cc2c(=O)n3ccccc3nc2n1C1CCCCC1 the results were HCMV inh inactive, Pf growth 96h 3.7µM, Sm TGR block inactive and Pf growth 48h 8.28µM.
For CCN(CC)S(=O)(=O)c1ccc2[nH]cc(C(=O)NCCCN3CCCCC3C)c(=O)c2c1 (stereo not given) the results were HCMV inh -73.0, FBPA Giardia inh inactive, Sm TGR block inactive and Pf growth 48h 10.4µM.
For Cc1c(C(=O)NC(C)CCc2ccccc2)cccc1[N+](=O)[O-] (stereo not given) the results were HCMV inh inactive, Pf growth 96h inactive, FBPA Giardia inh inactive, Sm TGR block inactive and Pf growth 48h inconclusive.
`C#CCOCCOCCOCCNc1nc(N2CCN(C(=O)[C@H](Cc3cc4ccccc4[nH]3)n3cc([C@@H](N)CC(C)C)nn3)CC2)nc(N2CCN(C(=O)[C@H](Cc3cc4ccccc4[nH]3)n3cc([C@@H](N)CC(C)C)nn3)CC2)n1` gave Pf growth 96h 4.15µM, FBPA Giardia inh inactive, Sm TGR block inactive and Pf growth 48h 2.62µM.
`COc1ccccc1S(=O)(=O)Nc1cc(C)nn1-c1ccc(C)cc1` gave HCMV inh inactive, Pf growth 96h inconclusive, Sm TGR block inactive and Pf growth 48h 2.62µM.
Screening CCC(CC)C(=O)Oc1c(Sc2ccccc2[N+](=O)[O-])c(C)nn1C(C)(C)C returned HCMV inh inactive, Pf growth 96h inconclusive, FBPA Giardia inh inactive, Sm TGR block inactive and Pf growth 48h 9.3µM.
CSc1sc(C)cc1C1C(C#N)=C(N)N(c2cccnc2)C2=C1C(=O)CC(C)(C)C2 (stereo not given) was read as HCMV inh inactive, Pf growth 96h inactive, FBPA Giardia inh inactive, Sm TGR block inactive and Pf growth 48h inconclusive.
Screening CC(C)CN(C(=O)CSc1nnc2ccccn12)C1CCS(=O)(=O)C1 (stereo not given) returned HCMV inh inactive, Pf growth 96h inactive, Sm TGR block inactive and Pf growth 48h inactive.
For O=C(NNc1ccnc2cc(Cl)ccc12)C1CCCCC1 the results were HCMV inh -82, Pf growth 96h 1µM, FBPA Giardia inh inactive, Sm TGR block inactive and Pf growth 48h 1.7µM.
CCCCCCCCCCCCCCCCN was read as Pf growth 96h inactive and Pf growth 48h inactive.
Screening O=C(O)c1cc(-c2ccccc2)n(-c2ccccc2C(=O)O)n1 returned HCMV inh -100, Pf growth 96h inactive, FBPA Giardia inh inactive, Sm TGR block inactive and Pf growth 48h inactive.
CCC(=O)Nc1cccc(C(=O)c2ccccc2)c1 was read as HCMV inh inactive, FBPA Giardia inh inactive, Sm TGR block inactive and Pf growth 48h inactive.
COc1cc(CNCc2ccccc2)cc(Cl)c1OC was read as HCMV inh inactive, Pf growth 96h inactive, FBPA Giardia inh inactive and Pf growth 48h inactive.
CC1CCCC(C)N1C(=O)c1ccccc1Nc1ccc(SC(F)F)cc1 (stereo not given) was read as HCMV inh inactive, Pf growth 96h 13.1µM, FBPA Giardia inh inactive, Sm TGR block inactive and Pf growth 48h inconclusive.
`COC(=O)c1ccc(COc2ccccc2/C=C/C(=O)c2ccc(OCC(=O)O)cc2)cc1` gave HCMV inh inactive, Pf growth 96h 1.47µM, FBPA Giardia inh inactive, Sm TGR block inactive and Pf growth 48h inconclusive.
